Screening results deposited in PubChem BioAssay by National Center for Advancing Translational Sciences (NCATS).
Tau fluor cs: counter-screen for tau fibril formation inhibitors | tau K18 P301L Alexa594 fluorescence, heparin fibrillization | 280,000 compounds, 0.93% hits | Potency, µM (series often up to 57.7 µM), for the others: top-dose activity change, negative = decrease; also: potency is read from the fitted curve at half-maximal effect; nearly all actives have a fitted effect of over 55% in size
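Human K18 P301L tau (15 uM unlabeled plus 0.24 uM Alexa 594-labeled, final) in 100 mM sodium acetate pH 7 was mixed with compound and 20 uM heparin and incubated 6 hr at 37 C.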
Coupling enz: inhibits coupling enzyme system, counter-screen for aldolase hits | activity change, negative = inhibition, % at 58.2 µM, hits read low | 290,000 compounds, 0.67% hits | coupling enzyme system counterscreen, AmpLite Red fluorescence; in the data active = activity change below about -30%
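Compounds tested against the coupling enzymes alone at 57.5 uM final; readout was AmpLite Red fluorescence (525/598 nm) after 20 min at RT.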
Tau FP inhib: blocks human tau fibril formation measured by polarization; P10636; K18 P301L tau heparin fibrillization, Alexa594 FP, 6 h; Potency, µM (doses to about 57.7 µM), for inactives: at the highest dose activity, negative = inhibition, most hits filed as inhibitors; 280,000 compounds, 0.39% hits; AID 1468; also: potency is read from the fitted curve at half-maximal effect; nearly all actives have a fitted effect of over 55% in size
Target sequence (P10636 561-689 P618L limits assumed): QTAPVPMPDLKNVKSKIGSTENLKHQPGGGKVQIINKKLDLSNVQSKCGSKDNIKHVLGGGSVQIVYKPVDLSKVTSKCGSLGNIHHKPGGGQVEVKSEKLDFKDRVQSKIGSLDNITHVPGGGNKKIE
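FP of Alexa 594-tau after heparin (20 uM) induction. Substrate: human K18 P301L, 15 uM unlabeled, 0.24 uM labeled. Buffer 100 mM sodium acetate pH 7. 6 hr, 37 C.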
Sfp PPTase inh: Sfp phosphopantetheinyl transferase inhibition | 310,000 compounds, 3.5% hits | Potency, µM, without a hit: largest response in the series, negative = inhibition, hits mostly inhibitors | Biochemical Sfp PPTase activity, qHTS | AID 1490;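 also: the enzyme is Sfp with the accession as filed and its product quenches rhodamine fluorescence; potency is read from the fitted curve at half-maximal effect; 0% = enzyme reaction without inhibitor and -100% = no enzyme wells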
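Fluorescence-quenching assay: 15 nM Sfp-PPTase preincubated 15 min at room temperature with compound, then 5 uM rhodamine-CoA and 12.5 uM BHQ-2-labelled YbbR peptide added. Fluorescence (ex 525/em 598 nm) read at start and after 30 min; difference gives rate.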
G9a block: blocks human histone lysine methyltransferase G9a; Q96KQ7; G9a H3K9 monomethylation, AlphaScreen, 2 h; Potency, µM (series often up to 102 µM), inactives show at the top dose activity, negative = inhibition, hits mostly inhibitors; 350,000 compounds, 8.8% hits; AID 504332; also: potency is read from the fitted curve at half-maximal effect; nearly all actives have a fitted effect of over 75% in size
Target sequence (Q96KQ7 913-1193 limits assumed): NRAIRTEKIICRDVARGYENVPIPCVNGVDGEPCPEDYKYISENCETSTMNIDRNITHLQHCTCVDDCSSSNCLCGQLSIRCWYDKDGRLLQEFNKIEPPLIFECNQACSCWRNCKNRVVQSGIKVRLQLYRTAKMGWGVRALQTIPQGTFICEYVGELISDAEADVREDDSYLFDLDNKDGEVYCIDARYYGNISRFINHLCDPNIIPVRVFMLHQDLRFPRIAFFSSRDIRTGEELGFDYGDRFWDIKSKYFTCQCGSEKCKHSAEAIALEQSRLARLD
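Quantitative HTS format: methyltransferase activity on a biotin-tagged H3K9 peptide is measured by AlphaScreen, using a rabbit anti-monomethyl-H3K9 antibody with streptavidin donor and anti-IgG acceptor beads. Final levels are 20 nM enzyme, 500 nM peptide, 20 uM SAM; 2 h RT.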
Tau fibril ThT: blocks human tau fibril formation measured by thioflavin T; P10636; recombinant tau K18 P301L (four-repeat tau fragment), heparin-induced fibrillization, ThT fluorescence; Potency, µM (doses to about 57.4 µM), for the others: top-dose activity, negative = inhibition, usual class: inhibitors; 270,000 compounds, 2.1% hits; also: potency is read from the fitted curve at half-maximal effect; nearly all actives have a fitted effect of over 55% in size
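Tau K18 P301L fragment (15 uM unlabeled plus 0.24 uM Alexa 594-labeled) in 100 mM sodium acetate pH 7 with compound, fibrillization induced by 20 uM heparin for 6 hr at 37 C. Thioflavin T (30 uM) added, fluorescence read after 1 hr (ex 450, em 510 nm).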
* hit, by the source's call; ? = inconclusive; . = no result shown; [ ] = remark or other dose. Rows were chosen to be rich in hits. Some 11% of all compounds tested hit in one or more screens of this group. Unless noted, calls follow the shape of the dose curve; as a rule, active = well fitted curve in the direction sought with a large enough effect; inconclusive = small, poorly fitted or top-dose-only effect, or another doubt; inactive = no such curve, though single readings can be large; an effect the other way counts as inactive or inconclusive. Unless noted, % is scaled to controls: 0 for no effect and ±100 for the full control effect.

SMILES	Tau fluor cs	Coupling enz	Tau FP inhib	Sfp PPTase inh	G9a block	Tau fibril ThT
CCOc1cc(/C=C2\SC(N)=NC2=O)ccc1O	.	-1	.	?	56µM*	.
COc1cc([C@@H]2c3cc4c(cc3[C@@H](OC3OC5COC(C)OC5C(O)C3O)[C@H]3COC(=O)[C@H]23)OCO4)cc(OC)c1O (some centres undefined)	-12%	.	-6%	34%	?	-10%
C=C(C)COc1ccc(-c2n[nH]c(C)c2-c2ccc(OC)cc2)c(O)c1	25µM*[quencher]	-5	?	22%	29%[59 µM]	-19%
CCn1c(=O)cc(C(F)(F)F)[nH]c1=S	0%	0	-7%	79µM*	25µM*	-3%
CCOCCCNC(=O)Cc1c(C(=O)O)[nH]c2ccc(Cl)cc12	3%	2	7%	10%	17%[59 µM]	-3%
CC(C)CC(=O)Nc1nc2ccc(S(C)(=O)=O)cc2s1	2%	1	2%	20µM*	50µM*	-3%
O=C(NCc1ccco1)c1ccccc1NS(=O)(=O)c1ccc(Cl)s1	-11%	3	2%	12%	20µM*	-14%
CC1(C)CC(=O)c2sc(NC(=O)CN3CCCCC3)nc2C1	-6%	5	-7%	-8%	14µM*	-4%
O=[N+]([O-])c1cc(-c2nc(-c3cccnc3)no2)ccc1NCc1ccccc1	-19%	.	-7%	.	-37%[59 µM]	4%
COc1ccc(CNC(=O)CSc2nc3ccsc3c(=O)n2Cc2ccccc2Cl)cc1	-11%	.	-9%	.	8%[59 µM]	-1%
C/C=C/c1cc(CN2CCN(c3ccccc3)CC2)c(O)c(OC)c1	-24%	-3	-5%	0%	?	?
O=C1C(Cl)=C(N2CCC(C(=O)O)CC2)C(=O)c2ccccc21	10µM*[quencher]	-29	11µM*	?	50µM*	4.5µM*
O=C1/C(=C/c2cccs2)Sc2ccccc21	-21%	-1	-10%	0%	?	?
CCOc1ccccc1Nc1nc(-c2sc(NC(=O)c3cccc(Cl)c3)nc2C)cs1	?	2	?	-20%	40µM*	?
CCOC(=O)CCSc1n[nH]c(=S)s1	-12%	6	-8%	32µM*	4.5µM*	-17%
COc1ccccc1CNC(=O)c1cc2sccc2n1Cc1ccc(F)cc1	-26%	.	-12%	.	29%[59 µM]	-5%
Cc1c(NC(=O)c2ccc(Br)o2)cccc1-c1nc2ccccc2o1	2%	.	-3%	.	8%[59 µM]	1%
FC(F)(F)c1cccc(NCc2n[nH]c(=S)n2C2CCCCC2)c1	-22%	0	0%	22%	28µM*	-7%
CN=C(Nc1cccc(Cl)c1)SC1CC(=O)N(c2ccc(OC)cc2)C1=O (centres undefined)	?	2	?	1%	5%	-10%
COc1cc(CCC(=O)NCc2ccc3c(c2)CCN3C(=O)c2ccc(F)cc2)cc(OC)c1OC	-3%	.	-5%	.	4%[59 µM]	-4%
CCCn1cc(S(=O)(=O)c2ccc(OC)cc2)c(=O)c2cc(OC)ccc21	.	2	.	11%	16%	.
C=CCn1c(-c2csc(-c3ccc(OC)c(OC)c3)n2)n[nH]c1=S	1%	-2	-12%	16%	2.2µM*	-13%
Cc1oc(-c2ccccc2Cl)nc1Cn1c(SCc2cccc(F)c2)nc2cccnc21	-24%	.	-2%	.	11%[59 µM]	?
Cc1cc(C)n2c(SCC(=O)Nc3ccc(F)cc3)nnc2n1	-11%	1	-10%	16µM*	11µM*	-17%
Cc1cc(C(=O)CSc2nnnn2C)c(C)n1-c1ccc2c(c1)OCCO2	-13%	-45*	3%	45µM*	?	-13%
SMILES	Tau fluor cs	Coupling enz	Tau FP inhib	Sfp PPTase inh	G9a block	Tau fibril ThT
C=CCn1c(-c2cc3cccc(OC)c3o2)n[nH]c1=S	-6%	-1	-5%	-11%	6.3µM*	?
Cc1cc(C)c(OCCN(C)C)c(Cl)c1	1%	0	8%	-18%	11µM*	0%
Cn1cc(Cl)c(C(=O)Nc2nccs2)n1	.	3	.	6%	-4%	.
COc1ccc(CNC(=O)CN2c3ccccc3S(=O)(=O)c3ccccc32)cc1	.	0	.	10%	29%	.
O=c1[nH]nc(CNc2ccc(C(F)(F)F)cc2)c2ccccc12	-18%	1	1%	3%	11%	?
O=C(CCCc1nc(-c2ccccc2Cl)no1)NC1CCCC1	.	1	.	9%	-9%	.
CCc1ccc(C(=O)NNC(=S)Nc2ccc(S(N)(=O)=O)cc2)s1	-15%	2	-7%	21%	7.9µM*	?
O=S(=O)(Nc1ccc(N2CCCCC2)cc1)c1cccc2cccnc12	-24%	-2	10%	-1%	16µM*	-14%
COc1ccccc1NC(=O)CSc1nnnn1-c1ccccc1OC	.	2	.	12%	71µM*	.
COc1ccc(OCC(=O)NC(=O)c2ccccc2)c([N+](=O)[O-])c1	.	.	.	.	-35%[12.7 µM]	.
O=C(/C=C/c1ccco1)NCC1(c2ccccc2)CCCC1	-1%	-4	2%	-29%	11µM*	-10%
COc1cc2[nH]c(=S)nc(NCc3ccccc3)c2cc1OC	.	-3	.	6%	?	.
CC(=O)c1cccc(S(=O)(=O)NCCc2csc3nc(-c4ccc(F)cc4)nn23)c1	-17%	.	-10%	.	-30%[59 µM]	-4%
